Assay results: PubChem BioAssay (EPA / NIEHS)
Several values for one entry are separate records, joined by “and”; a condition that tells them apart may be missing. Identical values can stand only once. Inconclusive results are not listed. More than one record can exist for a structure, and the calls need not agree. Activity calls are given as the source filed them. The calls were made as follows, unless noted: active = hit-call score of the fitted dose curve at least 0.9, where 1 is the maximum; inconclusive = response in the unintended direction; inactive = score below 0.9.

What was measured:
[1] = molecular target: Bile acid receptor (Homo sapiens) (UniProt Q96RI1); assay: OT_FXR_FXRSRC1_1440: Odyssey Thera (OT) 24-hour HEK293T Protein-Complementation Assay for Farnesoid X receptor/SRC-1 Co-activator (AID 2283384)
Method in brief: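 Cell-based binding reporter: interaction of FXR with SRC-1 brings reporter fragments together, giving a fluorescence signal read 24 h after dosing of HEK293T cells.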

[2] = molecular target: Retinoic acid receptor RXR-alpha (Homo sapiens) (UniProt P19793); assay: OT_NURR1_NURR1RXRa_0480: Odyssey Thera (OT) 8-hour HEK293T Protein Complementation Assay for Nurr1/retinoid X receptor (RXR) (AID 2283385)
Method in brief: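 Compounds are applied to HEK293T cells carrying Nurr1 and RXRα linked to reporter fragments. After 8 h, fluorescence intensity reports heterodimer formation, with DMSO as baseline.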

[3] = molecular target: Retinoic acid receptor RXR-alpha (Homo sapiens) (UniProt P19793); assay: OT_NURR1_NURR1RXRa_1440: Odyssey Thera (OT) 24-hour HEK293T Protein Complementation Assay for Nurr1/retinoid X receptor (RXR) (AID 2283386)
Method in brief: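 Measured as fluorescence from a reconstituted split reporter, this 24 h HEK293T complementation assay scores compound-induced gain of Nurr1/RXRα association relative to DMSO.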

[4] = molecular target: Peroxisome proliferator-activated receptor gamma (Homo sapiens) (UniProt P37231); assay: OT_PPARg_PPARgSRC1_0480: Odyssey Thera (OT) 8-hour Protein-Complementation Assay for Peroxisome Proliferator-activated Receptor Gamma / SRC-1 Co-activator (AID 2283387);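 also: nuclear to cytoplasmic split Venus YFP fluorescence ratio reporting PPARg SRC-1 interaction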
Method in brief: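 Split-YFP (IFP1/IFP2) PPARg/SRC-1 reporter, HEK293T, 37 °C, 5% CO2; 8 h compound; formaldehyde fix + Draq5; high-content imaging, N/C ratio, ≥350 cells/image, positive direction vs DMSO.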

[5] = molecular target: Peroxisome proliferator-activated receptor gamma (Homo sapiens) (UniProt P37231); assay: OT_PPARg_PPARgSRC1_1440: Odyssey Thera (OT) 24-hour Protein-Complementation Assay for Peroxisome Proliferator-activated Receptor Gamma/ SRC-1 Co-activator (AID 2283388);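 also: nuclear to cytoplasmic ratio of reconstituted Venus YFP fluorescence in fixed imaged cells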
Method in brief: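 Protein-fragment complementation between PPARg and coactivator SRC-1 was measured by fluorescence imaging in transiently transfected HEK293T cells after 24 h treatment. Signal was quantified as N/C ratio in the 488 nm channel, with DMSO as negative control.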

[6] = CEETOX_H295R_OHPREG: CeeTox H295R High-throughput Steroidogenesis Assay for OH-Pregnenolone (OHPREG) (AID 2283434; active = hit-call score of the fitted dose curve at least 0.9, where 1 is the maximum; inactive = score below 0.9); conditions: actives raise or lower the signal
Method in brief: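 H295R cells pre-stimulated 48 h with 10 uM forskolin, then exposed 48 h to chemical in 0.1% DMSO. 17alpha-hydroxypregnenolone in medium quantified by MTBE extraction and HPLC-MS/MS; bidirectional fit versus DMSO, viability checked by MTT.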

[7] = CEETOX_H295R_OHPROG: CeeTox H295R High-throughput Steroidogenesis Assay for OH-Progesterone (OHPROG) (AID 2283435; active = hit-call score of the fitted dose curve at least 0.9, where 1 is the maximum; inactive = score below 0.9;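 as to AC50: human adrenal H295R cells primed 48 h with 10 µM forskolin; 17alpha-hydroxyprogesterone secreted into medium measured by HPLC-MS/MS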); conditions: actives raise or lower the signal
Method in brief: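 Secreted 17alpha-hydroxyprogesterone is read by tandem MS from media of forskolin-primed H295R cells dosed with chemical for 48 h. Activity is fitted in both directions against DMSO baseline; cytotoxic concentrations are re-tested diluted.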

[8] = CEETOX_H295R_ANDR: CeeTox H295R High-throughput Steroidogenesis Assay for Androstenedione (ANDR) (AID 2283436; active = hit-call score of the fitted dose curve at least 0.9, where 1 is the maximum; inactive = score below 0.9); conditions: actives raise or lower the signal
Method in brief: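 H295R cells, following OECD 456 with minor changes, exposed to chemicals for 48 h. Androstenedione in the medium was quantified by HPLC-MS/MS after MTBE extraction. Fitting was bidirectional versus DMSO; chemicals were diluted until MTT viability was ≥70%.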

[9] = CEETOX_H295R_11DCORT: CeeTox H295R High-throughput Steroidogenesis Assay for 11-Deoxycortisol (11DCORT) (AID 2283432; active = hit-call score of the fitted dose curve at least 0.9, where 1 is the maximum; inactive = score below 0.9;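 as to AC50: 11-deoxycortisol secreted into the medium measured by LC-MS/MS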); conditions: actives raise or lower the signal
Method in brief: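 Steroidogenesis in human H295R cells: 48 h chemical exposure after forskolin priming, 11-deoxycortisol measured by LC-MS/MS.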

[10] = CEETOX_H295R_CORTIC: CeeTox H295R High-throughput Steroidogenesis Assay for Corticosterone (CORTIC) (AID 2283437; active = hit-call score of the fitted dose curve at least 0.9, where 1 is the maximum; inactive = score below 0.9;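 also: corticosterone secreted into medium quantified by mass spectrometry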;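 as to AC50: human H295R adrenal cells prestimulated with forskolin before chemical exposure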); conditions: actives raise or lower the signal
Method in brief: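 H295R adrenal cells prestimulated 48 hours with 10 uM forskolin, then exposed 48 hours to chemical in 0.1% DMSO. Corticosterone in medium measured by HPLC-MS/MS after MTBE extraction; MTT viability in the same wells; bidirectional fit versus DMSO.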

Measured: AC50

Chain of Bile acid receptor (Homo sapiens) (Q96RI1 whole entry, looked up, the tested form may be a part): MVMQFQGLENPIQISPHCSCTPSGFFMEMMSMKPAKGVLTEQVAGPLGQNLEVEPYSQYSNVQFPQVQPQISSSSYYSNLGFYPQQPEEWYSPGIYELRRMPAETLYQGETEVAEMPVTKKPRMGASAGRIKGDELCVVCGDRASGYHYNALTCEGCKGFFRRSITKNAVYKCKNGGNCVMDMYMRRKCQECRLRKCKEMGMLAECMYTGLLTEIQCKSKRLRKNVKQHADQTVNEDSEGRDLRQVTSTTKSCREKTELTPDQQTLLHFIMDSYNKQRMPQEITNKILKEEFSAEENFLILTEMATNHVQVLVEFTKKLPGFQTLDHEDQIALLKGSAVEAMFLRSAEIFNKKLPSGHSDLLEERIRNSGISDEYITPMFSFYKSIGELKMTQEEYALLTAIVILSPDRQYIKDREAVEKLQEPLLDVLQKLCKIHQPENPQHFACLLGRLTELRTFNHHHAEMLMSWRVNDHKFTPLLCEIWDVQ
Chain of Retinoic acid receptor RXR-alpha (Homo sapiens) (P19793 whole entry, looked up, the tested form may be a part): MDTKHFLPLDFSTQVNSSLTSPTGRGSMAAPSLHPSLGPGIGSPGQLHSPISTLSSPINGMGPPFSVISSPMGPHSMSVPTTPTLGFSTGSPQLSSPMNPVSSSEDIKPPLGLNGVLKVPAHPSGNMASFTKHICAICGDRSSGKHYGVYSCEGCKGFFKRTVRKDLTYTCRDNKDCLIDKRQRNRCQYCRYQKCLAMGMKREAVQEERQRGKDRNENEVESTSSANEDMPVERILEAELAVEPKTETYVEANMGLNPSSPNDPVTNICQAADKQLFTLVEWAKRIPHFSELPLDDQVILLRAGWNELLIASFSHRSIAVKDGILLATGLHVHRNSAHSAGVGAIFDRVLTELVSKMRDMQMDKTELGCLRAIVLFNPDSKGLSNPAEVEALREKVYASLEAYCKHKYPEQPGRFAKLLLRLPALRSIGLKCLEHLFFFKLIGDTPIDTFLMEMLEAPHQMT
Chain of Peroxisome proliferator-activated receptor gamma (Homo sapiens) (P37231 whole entry, looked up, the tested form may be a part): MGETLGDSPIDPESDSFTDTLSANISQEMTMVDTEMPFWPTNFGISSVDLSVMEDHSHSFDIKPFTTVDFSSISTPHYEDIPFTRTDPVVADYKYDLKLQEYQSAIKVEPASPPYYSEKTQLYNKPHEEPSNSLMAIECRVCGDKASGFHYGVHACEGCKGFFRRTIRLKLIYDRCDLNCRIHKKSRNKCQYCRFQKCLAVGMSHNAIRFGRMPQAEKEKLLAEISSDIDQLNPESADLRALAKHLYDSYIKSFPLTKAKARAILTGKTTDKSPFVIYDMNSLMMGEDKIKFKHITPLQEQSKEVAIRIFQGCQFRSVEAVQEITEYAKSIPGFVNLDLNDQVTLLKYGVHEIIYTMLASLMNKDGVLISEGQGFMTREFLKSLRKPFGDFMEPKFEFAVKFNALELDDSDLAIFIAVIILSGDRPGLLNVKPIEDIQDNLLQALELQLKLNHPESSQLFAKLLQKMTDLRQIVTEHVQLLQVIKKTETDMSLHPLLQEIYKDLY

ClC1(Cl)C2(Cl)C3(Cl)C4(Cl)C(Cl)(Cl)C5(Cl)C3(Cl)C1(Cl)C5(Cl)C24Cl (stereo not drawn)
inactive: [1] | [2] | [3] | [4]

COP(=O)(OC)O/C(=C\Cl)c1cc(Cl)c(Cl)cc1Cl
active: [2] 4.45 µM
not listed: [9] | [10]
inactive: all other assays above

[O-][Cl+2]([O-])O
inactive: [1] | [4] | [5]

O=C(Cc1ccccc1)c1ccccc1
active: [7] 43.6 µM
not listed: [4] | [5] | [8]
inactive: all other assays above

Cn1sc(Cl)cc1=O
inactive: [1] | [2] | [3] | [4] | [5]

Fc1ccc(C2(Cn3cncn3)OC2c2ccccc2Cl)cc1 (stereo not drawn)
active: [1] 18.9 µM | [9] 7.55 µM | [6] 0.645 µM | [7] 2.06 µM
inactive: [2] | [3] | [4] | [10]

CN(C)N=O
inactive: [1] | [2] | [3] | [4]

CCOP(=S)(OCC)Oc1nc(Cl)c(Cl)cc1Cl
active: [1] 76.4 µM | [2] 83.4 µM and 71 µM | [3] 85.3 µM | [9] 94.9 µM | [6] 80.5 µM | [8] 60.7 µM
inactive: [3] | [4] | [7] | [10]

CCC1(c2ccc(N)cc2)CCC(=O)NC1=O (stereo not drawn)
inactive: [1] | [3] | [4]

CCCCOCCOC(C)=O
inactive: [1] | [4]

O=C1CCCN1
inactive: [1] | [3] | [4]

Oc1ccc(-c2ccccc2)cc1
inactive: [2] | [4]
active: [1] 33.3 µM | [3] 50 µM | [9] 87.6 µM | [6] 74.2 µM | [7] 13.1 µM | [10] 14 µM

CCC[CH2][Sn]([Cl])([Cl])[Cl]
inactive: [1] | [2]

N#CN=C(N)N
inactive: [1] | [3] | [4] | [5]

Clc1ccc(C2(Cn3cncn3)CC(Br)CO2)c(Cl)c1 (stereo not drawn)
inactive: [1] | [2] | [3] | [4]

CC(C)(C)c1cc(O)ccc1O
inactive: [2] | [3] | [4]
active: [1] 62.2 µM | [2] 69.5 µM

c1cc[c]([Hg][c]2ccccc2)cc1
active: [1] 51.6 µM | [2] 29.7 µM | [3] 63.4 µM | [5] 50 µM
inactive: [4]

C=CC(=O)OCCCCCC(C)C
inactive: [1] | [4]

COP(=O)(OC)OC
inactive: [1] | [2] | [3] | [4] | [5]

O=C(O)C(F)(F)C(F)(F)C(F)(F)C(F)(F)C(F)(F)C(F)(F)F
inactive: [1] | [2] | [3] | [4]

O=C(OC1CCCCC1)c1ccccc1C(=O)OC1CCCCC1
active: [1] 61.8 µM | [2] 44.6 µM
inactive: [4]

CC(=O)[O][Hg][c]1ccccc1
active: [1] 0.2 µM | [3] 0.266 µM
inactive: [4] | [5]

O=C1C2(Cl)C3(Cl)C4(Cl)C(Cl)(Cl)C5(Cl)C3(Cl)C1(Cl)C5(Cl)C24Cl (stereo not drawn)
active: [1] 10.8 µM
inactive: [4] | [5]

NC(=O)O
inactive: [2]

CC(C)(C)CC(C)(C)c1ccc(O)cc1
active: [2] 11.3 µM and 11.2 µM | [3] 11.2 µM

CC(C)C1CCC(Cc2ccc(Cl)cc2)C1(O)Cn1cncn1 (stereo not drawn)
inactive: [4]
active: [1] 11.2 µM

O=C(O)C(F)(F)C(F)(F)C(F)(F)C(F)(F)C(F)(F)C(F)(F)C(F)(F)C(F)(F)C(F)(F)C(F)(F)F
inactive: [1] | [2] | [3] | [4] | [5]

C=C(C)C(=O)[O][Sn]([CH2]CCC)([CH2]CCC)[CH2]CCC
active: [5] 0.0287 µM
inactive: [1] | [4] | [5]

CCC(=O)C(CC(C)N(C)C)(c1ccccc1)c1ccccc1 (stereo not drawn)
inactive: [1] | [2] | [3] | [4] | [5]

CC1(C)CCC(Cc2ccc(Cl)cc2)C1(O)Cn1cncn1 (stereo not drawn)
active: [1] 31.6 µM | [6] 0.143 µM | [7] 0.0959 µM
inactive: [2] | [3] | [4] | [5]

CC(C)c1cccc(C(C)C)c1O
inactive: [2] | [3] | [5]

CC12CC1(C)C(=O)N(c1cc(Cl)cc(Cl)c1)C2=O (stereo not drawn)
active: [7] 20.9 µM | [8] 30.9 µM | [10] 14.1 µM
not listed: [1] | [5]
inactive: all other assays above

CCCCCCCCc1ccc(O)cc1
active: [3] 57.4 µM
inactive: [2] | [3] | [4] | [5]
